Measured values as given in the supplement of paper PMC12045047.
A number with no mark means an inactive call.

Each compound was assayed on primary human airway basal cells (HBEC, luciferase-transduced) (assay: proliferation (luciferase bioluminescence) Z score relative to plate mean; higher = more proliferation / more cells, active = 1.96 or more). Settings: donor: 1; 0.5 µM; library: ENZO Libraries; 4 days.
Method: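 Primary human bronchial epithelial (airway basal) cells from two donors, lentivirally transduced with pHIV-Luc-ZsGreen, were seeded at 2000 cells/well in 384-well plates in FAD medium with ENZO or Prestwick library compounds and cultured for 4 days. Luciferin was then added and bioluminescence was read as a measure of cell number. Relative light units were converted to Z scores against the plate, and the mean of triplicate wells is reported.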
`COCc1cc(O)c(O)c(O)c1-c1c(COC)cc(O)c(O)c1O` showed a proliferation of -0.578. In the case of `NC(=O)c1cccnc1` [Nicotinamide], the proliferation is reported as 0.0934. `Nc1nc2ncnc-2c[nH]1` [2-Aminopurine] was tested, and the proliferation was -0.301. With `O=c1ncccn1[C@@H]1O[C@H](CO)[C@@H](O)[C@H]1O` [Zebularine] the proliferation was -0.238. `C[C@H](CS)C(=O)N1CCC[C@H]1C(=O)O` [Captopril] was tested, and the proliferation was -0.424. `O=C(O)c1ccnc(C(=O)O)c1` [24-Pyridinedicarboxylic Acid] was tested, and the proliferation was 0.171. In the case of `COc1cc(/C=C(\C#N)C(N)=O)cc(CSc2nc3ccccc3s2)c1O`, the proliferation is reported as -0.428. In the case of `CC(C)C[C@H](NC(=O)N[C@H](C(=O)N[C@@H](CCC(N)=O)C(=O)N[C@@H](C)C=O)[C@@H]1CCNC(=N)N1)C(=O)O` [Elastatinal], the proliferation is reported as -0.455. For `CC(C)CCNC(=O)[C@H](CC(C)C)NC(=O)[C@H]1O[C@@H]1C(=O)O`, the proliferation was -0.298. In the case of `N#CC(C#N)=C(N)/C(C#N)=C/c1cc(O)c(O)c(O)c1`, the proliferation is reported as -0.239. In the case of `CC[C@H](CO)Nc1nc(NCc2ccccc2)c2ncn(C(C)C)c2n1` [Roscovitine], the proliferation is reported as -0.00187. `N#C/C(=C\c1ccc(O)c(O)c1)C(=O)Nc1ccccc1` was tested, and the proliferation was 0.183. In the case of `C=CC(=O)c1ccc2ccccc2c1`, the proliferation is reported as 0.129. With `CC(NC(=O)C(Cc1ccccc1)NC(=O)OCc1ccccc1)C(=O)CF` (stereo not given) the proliferation was -0.176. In the case of `CNC(=O)[C@H](Cc1c[nH]c2ccccc12)NC(=O)[C@@H](CC(=O)NO)CC(C)C`, the proliferation is reported as -0.298. `O=Nc1c(-c2c(O)[nH]c3ccccc23)[nH]c2ccccc12` [Indirubin-3'-monooxime] gave a proliferation of -0.0926. In the case of `CCCCCCCCCC(=O)N[C@@H](CCCN=C(N)N)C(=O)N[C@H](C(=O)N[C@@H](CCCCN)C(=O)N[C@@H](CCCN=C(N)N)C(=O)CCl)C(C)C`, the proliferation is reported as 0.21. Work on `O=C(CCCCCCC(=O)NO)NO` [Suberoyl bis-hydroxamic acid] yielded a proliferation of 0.147. `COc1cccc(-c2cc(=O)c3ccccc3o2)c1N` was tested, and the proliferation was 2.9 (active). In the case of `Cc1ccc(S(=O)(=O)N[C@@H](Cc2ccccc2)C(=O)CCl)cc1`, the proliferation is reported as -0.621.

Same assay, conditions: donor: 1; 5 µM; library: ENZO Libraries; 4 days
`COCc1cc(O)c(O)c(O)c1-c1c(COC)cc(O)c(O)c1O` was tested, and the proliferation was -0.416. `NC(=O)c1cccnc1` [Nicotinamide] showed a proliferation of 0.119. `Nc1nc2ncnc-2c[nH]1` [2-Aminopurine] was tested, and the proliferation was -0.296. `O=c1ncccn1[C@@H]1O[C@H](CO)[C@@H](O)[C@H]1O` [Zebularine] was tested, and the proliferation was 0.0287. Work on `C[C@H](CS)C(=O)N1CCC[C@H]1C(=O)O` [Captopril] yielded a proliferation of -0.0768. For `O=C(O)c1ccnc(C(=O)O)c1` [24-Pyridinedicarboxylic Acid], the proliferation was -0.194. `COc1cc(/C=C(\C#N)C(N)=O)cc(CSc2nc3ccccc3s2)c1O` showed a proliferation of -0.258. Compound `CC(C)C[C@H](NC(=O)N[C@H](C(=O)N[C@@H](CCC(N)=O)C(=O)N[C@@H](C)C=O)[C@@H]1CCNC(=N)N1)C(=O)O` [Elastatinal] has a proliferation of -0.0211. With `CC(C)CCNC(=O)[C@H](CC(C)C)NC(=O)[C@H]1O[C@@H]1C(=O)O` the proliferation was -0.117. Compound `N#CC(C#N)=C(N)/C(C#N)=C/c1cc(O)c(O)c(O)c1` has a proliferation of -0.228. `CC[C@H](CO)Nc1nc(NCc2ccccc2)c2ncn(C(C)C)c2n1` [Roscovitine] showed a proliferation of -0.592. In the case of `N#C/C(=C\c1ccc(O)c(O)c1)C(=O)Nc1ccccc1`, the proliferation is reported as 0.06. `C=CC(=O)c1ccc2ccccc2c1` showed a proliferation of -0.357. `CC(NC(=O)C(Cc1ccccc1)NC(=O)OCc1ccccc1)C(=O)CF` (stereo not given) was tested, and the proliferation was -0.114. `CNC(=O)[C@H](Cc1c[nH]c2ccccc12)NC(=O)[C@@H](CC(=O)NO)CC(C)C` gave a proliferation of -0.522. In the case of `O=Nc1c(-c2c(O)[nH]c3ccccc23)[nH]c2ccccc12` [Indirubin-3'-monooxime], the proliferation is reported as 2.48 (active). For `CCCCCCCCCC(=O)N[C@@H](CCCN=C(N)N)C(=O)N[C@H](C(=O)N[C@@H](CCCCN)C(=O)N[C@@H](CCCN=C(N)N)C(=O)CCl)C(C)C`, the proliferation was 0.0695. Compound `O=C(CCCCCCC(=O)NO)NO` [Suberoyl bis-hydroxamic acid] has a proliferation of -0.101. With `COc1cccc(-c2cc(=O)c3ccccc3o2)c1N` the proliferation was 2.39 (active). `Cc1ccc(S(=O)(=O)N[C@@H](Cc2ccccc2)C(=O)CCl)cc1` showed a proliferation of -0.67.
